Screening data as filed in PubChem.
Hits are enriched below; roughly 0.72% of the tested compounds scored in any of these assays.
PKA-R2B act = activates the human PKA-R2B holoenzyme complex; P22694+P31323; PKA-R2B holoenzyme dissociation, Cy5-IP20 fluorescence polarization; R2B truncated from residue 108, S112A mutant; 0% DMSO only, 100% 113 µM cGMP; activation, % at 11.4 µM; actives 0.079% (n = 340,000); AID 504700;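 active = activation above a cutoff set at the mean over all compounds plus 3 SD, cut at about 18% in these data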;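 note: higher means more holoenzyme dissociation and a rise in polarization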
Target sequence (P31323 whole entry, looked up, other chains not shown, the tested form may be a part): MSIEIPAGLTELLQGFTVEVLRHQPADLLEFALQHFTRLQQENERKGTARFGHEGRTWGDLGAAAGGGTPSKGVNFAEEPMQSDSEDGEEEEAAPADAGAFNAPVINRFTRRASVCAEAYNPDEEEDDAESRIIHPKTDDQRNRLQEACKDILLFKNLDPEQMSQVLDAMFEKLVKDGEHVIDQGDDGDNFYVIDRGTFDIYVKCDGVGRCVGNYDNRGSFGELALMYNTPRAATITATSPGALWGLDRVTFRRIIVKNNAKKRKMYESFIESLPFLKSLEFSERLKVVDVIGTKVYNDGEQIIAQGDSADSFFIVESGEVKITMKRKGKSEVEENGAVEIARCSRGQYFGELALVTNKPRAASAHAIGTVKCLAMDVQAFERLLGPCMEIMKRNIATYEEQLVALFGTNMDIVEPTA
Neddyl block = blocks human cullin neddylation; P61081+Q13564; actives 0.58% (n = 360,000); calls only at 25 µM; AID 651699; TR-FRET cullin neddylation, biochemical; in the data active = inhibition above about 36%
PKA-R1A activ = activates the PKA-R1A holoenzyme complex. P00514+P68181. activation, % at 11.4 µM. AID 504707. PKA-R1A dissociation, Cy5-IP20 fluorescence polarization; scaled: DMSO 0%, 113 µM cGMP 100%. actives 0.083% (n = 340,000);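 active = percent activation above the mean of all tested compounds plus 3 SD, cut at about 19% in these data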;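 note: higher means more PKAc released from R1A so a rise in polarization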
PolyA inhibitor = blocks polyadenylation in yeast reporter cells. S. cerevisiae SKY197-pL101 polyadenylation reporter, beta-gal luminescence; efflux-impaired pdr1/pdr3 knockout yeast; score 100 = 6 SD above DMSO. activity score, % at 12 µM. actives 0.02% (n = 300,000). AID 1875;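 active = lowest replicate activity score at least 50, where 100 means six control SD above control mean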;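 note: yeast exposed to compound for 9 h at 30 °C; higher score means more reporter readthrough which indicates perturbed polyadenylation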
Neddyl conf = cullin neddylation inhibition, confirmation | shares compounds with Neddyl block | TR-FRET cullin neddylation biochemical assay | calls only at 25 µM | actives 13% (n = 1,800); in the data active = inhibition above about 40%;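 note: neddylation substrate is the cullin 1 ring ligase complex with SKP2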
An asterisk follows results filed as active; i = inactive; ? = inconclusive; · = not tested or not shown; + = active, no number.

SMILES | PKA-R2B act | Neddyl block | PKA-R1A activ | PolyA inhibitor | Neddyl conf
N#CC(=C(O)COC(=O)CCCNC(=O)c1ccc(Cl)cc1)c1nc2ccccc2[nH]1 | 3 | i | 3 | · | ·
CN(C)c1ccc(-c2[nH][nH]c(=O)c2NC(=O)c2ccccn2)cc1 | · | + | · | · | i
Cc1noc(C)c1S(=O)(=O)N(C)C[C@H]1OCCCC[C@H](C)Oc2ccc(NC(=O)CCCN(C)C)cc2C(=O)N([C@H](C)CO)C[C@@H]1C | -2 | i | -5 | · | ·
CC1(C)Nc2ccccc2C(=O)N1NC(=O)c1ccccc1 | 3 | + | 1 | -30 | i
O=C(NCc1ccccc1)C(c1ccccc1F)N(C(=O)c1csnn1)C1CCCC1 (stereo not given) | -8 | i | -1 | 4 | ·
COc1cccc(/C=C/C(=O)OCC(=O)c2cc(C)n(CC3CCCO3)c2C)c1OC (stereo not given) | -3 | + | -1 | · | i
Cc1ccc(-c2nnc(Nc3ccc(CC(N)=O)cc3)c3ccccc23)cc1 | 8 | + | 0 | 16 | i
C[C@@H]1CN([C@H](C)CO)C(=O)CCCn2cc(nn2)CO[C@H]1CN(C)C(=O)C1CCCCC1 | · | i | · | · | ·
COc1ccccc1Nc1cc(C)nc2c(C)ccc([N+](=O)[O-])c12 | -5 | + | -12 | -19 | i
COc1ccc(CCC2=NCCN2C(CC(C)C)c2nc3ccccc3[nH]2)cc1 (stereo not given) | · | i | · | · | ·
O=C(O)c1cc(OCc2ccccc2)cc(OCc2ccccc2)c1 | 2 | i | 1 | -2 | ·
CCc1ccc(C(=O)CSc2nc(C)cc(=O)[nH]2)cc1 | -11 | i | -8 | -17 | ·
Cn1c2ccccc2c2c(C(=O)N3CCN(C(=O)c4ccco4)CC3)cn(C3CCCCC3)c(=O)c21 | -4 | + | 2 | -4 | i
N#Cc1c(F)cccc1N1CCOCC1 | -1 | + | -7 | 0 | i
N#CCOc1ccc2oc(-c3ccco3)cc(=O)c2c1 | · | · | · | -3 | ·
CC(=O)C(Cc1ccccc1)NC(=O)CN1c2cccc3cccc(c23)S1(=O)=O (stereo not given) | 0 | + | -12 | · | i
O=C(Nc1cccc(Br)c1)c1ccc(OC2CSC2)cc1 | · | · | · | -12 | ·
O=C(NCc1ccccc1)Nc1nnc([C@@H]2C[C@H](O)[C@@H](CO)O2)s1 | · | i | · | · | ·
CN1CCOc2c1cnn(CCO)c2=O | · | + | · | · | i
CC(NC(=O)C(=O)c1cn(CC(=O)N2CCOCC2)c2ccccc12)c1ccccc1 (stereo not given) | -10 | i | -4 | -2 | ·
CC(=O)Nc1ccc(S(=O)(=O)Nc2nc3ccccc3nc2Nc2ccccc2)cc1 | -9 | · | 5 | 9 | ·
Cc1ccccc1NC(=O)NNC(=O)c1ccc2ccccc2c1O | -9 | + | -5 | -7 | +
Cc1cccc(OCCC(=O)OC(C)C(=O)Nc2ccc(Cl)cn2)c1 (stereo not given) | -11 | i | 6 | 11 | ·
COc1cc(NC(=O)CSc2nc3ccccc3n2-c2ccccc2)c(C)cc1[N+](=O)[O-] | -8 | + | -3 | 20 | i
COC(=O)c1sccc1NC(=O)/C=C/c1ccc(Cl)cc1Cl | 4 | + | 0 | ? | i
SMILES | PKA-R2B act | Neddyl block | PKA-R1A activ | PolyA inhibitor | Neddyl conf
CN1CCN(CC(=O)Nc2cc(N(C)C)nc3ccccc23)CC1 | -1 | + | -9 | -7 | i
CC(C)(C)OC(=O)N[C@H](C(=O)OC(C)(C)C)c1ccccc1 | -2 | i | 10 | · | ·
CSc1cccc(NC(=O)COC(=O)c2ccccn2)c1 | -3 | i | -2 | · | ·
Cn1c2ccccc2c2c(C(=O)N3CCN(c4ccccn4)CC3)cn(C3CCCC3)c(=O)c21 | 1 | i | 6 | -8 | ·
CN(C)C(=O)CSc1ncccc1-c1nc2ccccc2[nH]1 | 8 | i | -10 | -5 | ·
CN1c2ccccc2C(C)(C)C12C=Nc1c(ccc3ccccc13)O2 (stereo not given) | -4 | i | 0 | -4 | ·
CC(=O)c1ccccc1NC(=O)COC(=O)C1=NN(c2ccccc2)C(=O)CC1 | -1 | i | -4 | · | ·
COCc1cc(CN2CCCC(C(=O)Nc3cccc(-n4cnnn4)c3)C2)ccc1OC (stereo not given) | -3 | i | 8 | 10 | ·
